{"source": "ChEMBL document CHEMBL3988442", "about": "“University of Dundee, Small-Polar-MMV Screening Library” (2021)", "note": "About 950 (1.4%) of roughly 69,000 compounds showed an effect of 50% or more. The sample holds strong results, similar compounds and a random draw of the others, so the mix is not that of the screen.", "data": [{"system": "Mycobacterium tuberculosis", "experiment": "Cornell M. t heat shock assay; also: in the data most compounds retested in dose-response had high values", "assay_type": "functional, organism-based", "set-up": "dose or concentration left out as unconfirmed", "units": {"Percent Effect": "%"}, "values": [{"smiles": "CN(C)CCCNCCC(c1ccccc1)C1CCOC(C)(C)C1.O=C(O)C(=O)O", "note": "(stereo not drawn)", "Percent Effect": 21.84}, {"smiles": "CC(C)NC(=O)N1Cc2nccn2CC(COc2cccnc2)C1.O=C(O)C(F)(F)F", "note": "(stereo not drawn)", "Percent Effect": -13.64}, {"smiles": "O=C(O)C(F)(F)F.c1csc(NCc2n[nH]c3c2CCN(CC2CC2)C3)n1", "Percent Effect": -23.28}, {"smiles": "CN1Cc2cnn(CC3CCCC3)c2C(COCC2CC2)C1.O=C(O)C(F)(F)F.O=C(O)C(F)(F)F", "note": "(stereo not drawn)", "Percent Effect": -36.29}, {"smiles": "CCN1CCC2(CC1)CC(NCc1cccs1)c1ccccc1O2.O=C(O)C(F)(F)F.O=C(O)C(F)(F)F", "note": "(stereo not drawn)", "Percent Effect": -24.55}, {"smiles": "O=C(O)C(F)(F)F.O=C(O)C(F)(F)F.O=C1CC[C@H]2[C@H](CCN2Cc2ccccn2)N1CC1CCOCC1", "Percent Effect": -34.7}, {"smiles": "O=C(CN1CCCC1Cn1cncn1)Nc1nccs1", "note": "(stereo not drawn)", "Percent Effect": 4.576}, {"smiles": "CO[C@H]1CN(CC2CC2)[C@@H]2CCCO[C@H]12.O=C(O)C(F)(F)F", "Percent Effect": 13.63}, {"smiles": "COc1coc(CN2CCCC(CCc3ccc(F)cc3)C2)cc1=O", "note": "(stereo not drawn)", "Percent Effect": -2.405}, {"smiles": "CCS(=O)(=O)N1CC(=O)N(Cc2ccccc2OC)CC(O)C1", "note": "(stereo not drawn)", "Percent Effect": 62.67}, {"smiles": "CC(=O)Nc1cc(C2CC2)nn1-c1nc(C)c(C)c(=O)[nH]1", "Percent Effect": 27.84}, {"smiles": "CC(C)Cc1cc(NC(=O)c2ccccn2)n(C)n1", "Percent Effect": 64.59}, {"smiles": "COc1c(CNC2CCCOc3ccccc32)c(C)nn1C", "note": "(stereo not drawn)", "Percent Effect": -2.184}, {"smiles": "COc1ccc2nnc(C(=O)NC3CCCC3)nc2c1", "Percent Effect": 57.83}, {"smiles": "CN(C)C(=O)CNC(=O)c1ccc2ccc(N(C)CC3CC3)n2c1", "Percent Effect": 51.54}, {"smiles": "CC[C@H]1CN2CC[C@H]1C[C@@H]2CNC(=O)Nc1cc(OC)cc(OC)c1", "Percent Effect": 76.55}, {"smiles": "CCn1cc2c(n1)CN(Cc1nccs1)CC2COCC1CC1.O=C(O)C(F)(F)F", "note": "(stereo not drawn)", "Percent Effect": 3.982}, {"smiles": "O=c1[nH]c(-c2ccccn2)nc2c1CCN(Cc1cccc(O)c1)C2", "Percent Effect": 53.42}, {"smiles": "O=c1c(-c2ccnc(N3CCCC[C@@H]3CO)n2)cnc2sccn12", "Percent Effect": -1.826}, {"smiles": "O=C(O)C(F)(F)F.O=C(c1cnccn1)N1C[C@@H](OCc2cccnc2)[C@H]2OCCC[C@H]21", "Percent Effect": -23.96}, {"smiles": "CC(C(=O)NN1CCOCC1)n1nc(C(F)(F)F)c(Cl)c1C1CC1", "note": "(stereo not drawn)", "Percent Effect": -25.21}, {"smiles": "CS(=O)(=O)c1nccn1Cc1ccc(C(N)=O)cc1", "Percent Effect": 2.892}, {"smiles": "COCCN1CCC(C)(c2cc(O)[nH]n2)CC1", "Percent Effect": -2.336}, {"smiles": "Cn1cc(C[C@H]2[C@H](N3CCOCC3)CCN2C(=O)c2ccco2)cn1.O=C(O)C(F)(F)F", "Percent Effect": 6.591}, {"smiles": "N#Cc1ccc(NC2CCN(c3ncccn3)CC2)cc1C(F)(F)F", "Percent Effect": 101.3}, {"smiles": "O=C(CN1CCCC(c2ccn[nH]2)C1)N1CCCc2ccccc21", "note": "(stereo not drawn)", "Percent Effect": -24.99}, {"smiles": "Cc1cccc(CN2C(=O)CC[C@@H]3[C@H]2CCN3Cc2ccc(C)s2)n1.O=C(O)C(F)(F)F.O=C(O)C(F)(F)F", "Percent Effect": 6.515}, {"smiles": "Cc1nc(Nc2nnc(C)s2)cc(C2CCCN2)n1.Cl", "note": "(stereo not drawn)", "Percent Effect": -7.337}, {"smiles": "Cc1cncc(C(=O)N2C[C@H]3CCC[C@@]3(COc3ccccn3)C2)c1.O=C(O)C(F)(F)F.O=C(O)C(F)(F)F", "Percent Effect": -23.58}, {"smiles": "CCc1n[nH]c(C(=O)NCCn2ccnc2C)c1C", "Percent Effect": -101}, {"smiles": "Cc1oc(-c2ccsc2)nc1CNC(C)Cn1cccn1", "note": "(stereo not drawn)", "Percent Effect": -16.19}, {"smiles": "CN(C)C(=O)CO[C@H]1CN(Cc2ccsc2)[C@@H]2COC[C@H]12.O=C(O)C(F)(F)F", "Percent Effect": 37.89}, {"smiles": "Cc1nc(Nc2nccs2)cc(C2CCCN2C2CCOCC2)n1", "note": "(stereo not drawn)", "Percent Effect": -17.35}, {"smiles": "Cc1cccc(N2CCOCC3(C2)CN(c2ccoc2)C(=O)CO3)n1.O=C(O)C(F)(F)F", "note": "(stereo not drawn)", "Percent Effect": 36.14}, {"smiles": "CCc1[nH]c2c(CNc3cnccn3)cc(F)cc2c1C", "Percent Effect": 27.04}, {"smiles": "Cc1cc(C(=O)N2CCN(c3nc4c(C(C)C)cccc4s3)CC2)no1", "Percent Effect": 88.51}, {"smiles": "CC(C)Nc1nc(N2CCCC2)nc2c1CN(S(C)(=O)=O)CC2", "Percent Effect": 11}, {"smiles": "O=C(O)c1ccc(SCC(=O)c2ccccc2)nc1", "Percent Effect": 25.44}, {"smiles": "Cc1c(C(=O)NC2=NCCS2)cnn1-c1ccc(Cl)cc1", "Percent Effect": 22.26}, {"smiles": "COc1ccc(CN(C)CC(O)COCc2ccccc2Cl)c(OC)c1.O=C(O)C(=O)O", "note": "(stereo not drawn)", "Percent Effect": 10.76}, {"smiles": "O=C(CC1CC1)N[C@@H]1CN(Cc2ccoc2)C[C@@H]2CCCO[C@@H]21", "Percent Effect": -3.487}, {"smiles": "COCC(=O)N1CCCCC1c1ccnc(Nc2cnccn2)n1", "note": "(stereo not drawn)", "Percent Effect": -6.25}, {"smiles": "COCC1CN(CC2CC2)Cc2nccn2C1.O=C(O)C(F)(F)F", "note": "(stereo not drawn)", "Percent Effect": -7.797}]}]}
